PubChem BioAssay AID463173 (ICCB-Longwood Screening Facility, Harvard Medical School, 2010)
Hit rate of the full screen: of about 52,000 compounds, about 4,300 (8.3%) were called active. The sample holds actives, similar compounds and a random draw of the others, so the mix is not that of the screen. A number with no mark means an inactive call. Rule as the data show it: active = survival mostly below about 52% (no sharp cut-off); inactive = mostly above about 56%.

These molecules were tested on DeltatarO mutant (assay: growth inhibition of S. aureus wild type versus tarO mutant, primary screen, teichoic acid synthesis inhibitors, RN4220, OD600 (AID 463173)). Details: OD600, 18 h, hits give low values, screened at 18.75 µg/mL (by protocol).
`Cc1nc(S(=O)(=O)N2CCN(c3ccccc3F)CC2)cn1C` was tested, and the survival was 117%.
With `CCOC(=O)c1c(Nc2cccc(C)c2)nnc(-c2ccccc2)c1-c1ccccc1` the survival was -4% (active).
For `N#Cc1cnc(SCc2ccccc2)nc1N`, the survival was 39% (active).
Work on `CCc1nc2ccccc2n1CC(C)C(=O)O` (stereo unspecified) yielded a survival of 96%.
In the case of `CC1=C(c2ccc(C)c(C)c2)S(=O)(=O)N=C1N1CCC(C(=O)NCc2ccccc2C)CC1`, the survival is reported as 76%.
With `Cc1cc(C)c(Cn2c3ccccc3c3cnn(CC(=O)NCCc4ccccc4)c(=O)c32)c(C)c1` the survival was 133%.
Molecule `Fc1ccc(-n2ncc3c(NCCC4=CCCCC4)ncnc32)cc1` has a survival of 83%.
Work on `COc1ccc(CNC(=O)c2cc3c(=O)n4cccc(C)c4nc3s2)cc1` yielded a survival of 68%.
For `Cc1cc(C)cc(OCC(=O)Nc2nc3c(s2)CC(C(C)(C)C)CC3)c1` (stereo unspecified), the survival was 107%.
Molecule `CCN1CCN(c2ncc3c(n2)CCN(Cc2ccc(Br)s2)C3)CC1` has a survival of 76%.
With `COCCNc1ccc(-c2nc(-c3ccco3)no2)cc1[N+](=O)[O-]` the survival was 54%.
In the case of `O=C(CSc1cn(CC(=O)N2CCCCC2)c2ccccc12)Nc1ccccc1F`, the survival is reported as 70% (active).
Work on `Cn1c(CCNC(=O)c2ccco2)nc2cc(NC(=O)COc3ccc(Cl)cc3)ccc21` yielded a survival of 58%.
In the case of `CCOc1ccc(S(=O)(=O)NCCc2sc(-c3ccc(C)cc3)nc2C)cc1`, the survival is reported as 102%.
Work on `CN1CCN(C2=NC(=O)/C(=C\C=C/c3ccccc3)S2)CC1` yielded a survival of 79%.
`COc1ccc(CC(=O)NCCc2csc(-c3cccc(C)c3)n2)cc1` gave a survival of 68%.
`CCOc1ccc(NC(=O)Cn2c(=O)n(Cc3ccc(C(=O)NCc4ccc(C)cc4)cc3)c(=O)c3ccccc32)cc1` showed a survival of 75%.
For `CN1CCN(CCCNC(=O)c2cnn(-c3ccccc3)c2-n2cccc2)CC1`, the survival was 87%.
Work on `COc1ccc(-c2nc3ccccc3o2)cc1NC(=O)c1ccc(N2CCC(C)CC2)c([N+](=O)[O-])c1` yielded a survival of 66%.
Work on `CC(C)CCNC(=O)c1cnc2sc(N3CCCCCC3)nn2c1=O` yielded a survival of 78%.
Work on `COc1cccc(-n2c(SCC(N)=O)nc3c(oc4ccccc43)c2=O)c1` yielded a survival of 67%.
With `CCOc1ccc(CCNC(=O)CCCc2cc(-c3ccc(OCC)cc3)on2)cc1` the survival was 92%.
Work on `COc1ccc(C2CC3(CC(C)(C)NC(=O)N3)Oc3cc(O)ccc32)cc1` (stereo unspecified) yielded a survival of 102%.
In the case of `CCC(Cn1nnc2ccccc2c1=O)NC(=O)Nc1cc(OC)cc(OC)c1` (stereo unspecified), the survival is reported as 88%.
Work on `CC1=Nc2cc(C(=O)NC3CCCC3)ccc2Sc2ccc(Br)cc21` yielded a survival of 57%.
In the case of `CCN1CCN(c2oc(-c3ccc(COc4ccc(C)cc4)o3)nc2C#N)CC1`, the survival is reported as 38% (active).
Molecule `COc1ccccc1CNC(=O)Nc1ccc2c(c1)N(C)C(=O)c1ccccc1S2` has a survival of 70%.
With `CCC(C)(C)NC(=O)C1CCN(S(=O)(=O)c2c(C)noc2/C=C/c2ccc(C)cc2)CC1` the survival was 52% (active).
`CCc1ccc(-c2nc(CSCC(=O)N3CCN(c4ccc(F)cc4)CC3)c(C)o2)cc1` gave a survival of 73%.
`COc1cc(CNC(=O)c2ccc3c(c2)N(C)C(=O)C2CCCCN32)cc(OC)c1OC` (stereo unspecified) gave a survival of 69%.
In the case of `CCC(=O)Nc1ccccc1-c1nc2ccccc2n(C(C)C(=O)Nc2cccc(Cl)c2C)c1=O` (stereo unspecified), the survival is reported as 42% (active).
`CN(C(=O)CSc1nc2ccc(NC(=O)CCc3ccccc3)cc2s1)c1ccccc1` gave a survival of 73%.
For `Cc1cccc(Cc2c(C)nc3nc(SCC(=O)NCc4ccccc4)nn3c2C)c1`, the survival was 40% (active).
Molecule `O=C(NCc1ccco1)c1ccc2c(c1)N(Cc1ccccc1)C(=O)c1ccccc1S2(=O)=O` has a survival of 68%.
With `Cc1cc(C)n(-c2nc3ccccc3nc2Nc2ccc(Cl)c(Cl)c2)n1` the survival was 0% (active).
With `COc1ccccc1N1CCN(CC(O)COc2ccc(C)cc2C(C)(C)C)CC1` (stereo unspecified) the survival was 1% (active).
In the case of `CCOC(=O)c1ccccc1NC(=O)Cn1ccn2nc(-c3ccc(OCC)cc3)cc2c1=O`, the survival is reported as 115%.
With `O=C(NCc1ccccc1F)C(=O)NCC(c1ccco1)S(=O)(=O)c1cccs1` (stereo unspecified) the survival was 25% (active).
Work on `O=C(CSc1nc2c(c(=O)[nH]1)CCCC2)Nc1cccc(O)c1` yielded a survival of 68%.
`COc1ccc(NC(=O)Cn2ccn(-c3ccc(C)c(C)c3)c(=O)c2=O)cc1Cl` was tested, and the survival was 72%.
With `Cc1cccc(NC(=O)CS(=O)(=O)c2cccc3nsnc23)c1` the survival was 74%.
With `Cc1cccc(OCC(=O)Nc2nnc(S(=O)(=O)N3CCc4ccccc43)s2)c1` the survival was 16% (active).
For `COc1ccc(C(=O)Oc2c(Sc3ccccc3)c(C)nn2-c2ccccc2)cc1OC`, the survival was 47%.
`O=C(Cc1ccccc1)N=Nc1c(O)[nH]c2ccccc12` gave a survival of 91%.
With `Cc1ccc(Cl)cc1NC(=O)c1oc2ccc(S(=O)(=O)N3CCCCCC3)cc2c1C` the survival was 93%.
With `Cc1cc(C)c(NC(=O)Cn2c(=O)oc3cc(S(=O)(=O)N4CCCCCC4)ccc32)c(C)c1` the survival was 83%.
Molecule `Cc1cc(NC(=O)C2CCCN(S(=O)(=O)c3ccc(Br)s3)C2)ccc1Br` (stereo unspecified) has a survival of 68%.
`CCOC(=O)c1c(NC(=O)c2ccc(OCC)c(Br)c2)sc2c1CCCC2` gave a survival of 74%.
`O=C(NCC(=O)N1CCCCC1)c1ccccc1` was tested, and the survival was 97%.
`COc1cc(NC(=O)C2CCN(c3nc4ccccc4nc3C(F)(F)F)CC2)cc(OC)c1` was tested, and the survival was 101%.
Molecule `COc1ccc(CCNC(=O)C(C)n2nc(C)c3sc4ccccc4c3c2=O)cc1OC` (stereo unspecified) has a survival of 110%.
`CN1CCN(C(CNC(=O)C(=O)Nc2cccc(Cl)c2)c2ccc3c(c2)OCO3)CC1` (stereo unspecified) gave a survival of 86%.
`NC(=O)COc1cccc(-n2cnnn2)c1` gave a survival of 63%.
With `CS(=O)(=O)N1CCN(S(=O)(=O)c2ccccc2)CC1` the survival was 104%.
With `COCCn1c(C)cc(O)c(C(c2ccc(OC)cc2)N2CCCCC2)c1=O` (stereo unspecified) the survival was 83%.
`Cc1ccc([C@H]2Nc3ccc(S(=O)(=O)Nc4cccc(Cl)c4C)cc3[C@H]3C=CC[C@H]32)cc1` showed a survival of 50%.
For `COc1ccc(C2c3c(-c4ccccc4O)n[nH]c3C(=O)N2Cc2ccco2)cc1` (stereo unspecified), the survival was 1% (active).
`O=C(CN1CCC(n2nnc3ccccc32)CC1)N(C1CCCCC1)C1CCCCC1` gave a survival of 100%.
For `CC(=O)N1CCc2c(sc3nc(SCC(C)C)n(-c4ccc(F)c(Cl)c4)c(=O)c23)C1`, the survival was 63%.
With `COc1ccc(-c2noc(CSc3nnc(-c4ccncc4)n3-c3ccccc3)n2)cc1` the survival was 70%.
With `O=C(Nc1cccc(Cl)c1)c1ccc2c(c1)CCN2S(=O)(=O)c1ccccc1` the survival was 41% (active).
For `CC1=C(C#N)C(=O)NC(C)(C)C1`, the survival was 76%.
`Cn1c(=O)n(C)c2cc(CNCc3ccc(F)cc3)ccc21` was tested, and the survival was 92%.
`Cc1ccc(N2CCN(c3nc4c(S(=O)(=O)c5ccc(C)c(C)c5)nnn4c4ccccc34)CC2)c(C)c1` showed a survival of 82%.
`CN(Cc1ccccc1)C(=O)CSc1nc2ccccc2n1Cc1ccccc1F` was tested, and the survival was 86%.
For `CC(C)(C)C1CCc2c(sc(NC(=O)c3noc4c3CCCC4)c2C#N)C1` (stereo unspecified), the survival was 53%.
Molecule `Cn1c(SCC(=O)c2ccc(F)cc2)nnc1-c1ccccc1Br` has a survival of 57%.
`O=C1CC(c2ccccc2)Cc2[nH]c(=O)c(C(=O)Nc3ccc(F)cc3)cc21` (stereo unspecified) was tested, and the survival was 101%.
`O=C(Nc1cc(-c2nc3ccccc3o2)ccc1Cl)c1cc([N+](=O)[O-])ccc1N1CCOCC1` showed a survival of 57%.
For `COc1ccc(NC(=O)c2ccco2)cc1NC(=O)c1cccc(F)c1`, the survival was 89%.
`COc1ccc2c(c1)cc1c(=O)n(CC(=O)NC(C)C)nc(C)n12` showed a survival of 78%.
`CCOC(=O)c1ccc(N2C(=O)c3[nH]nc(-c4ccccc4)c3C2c2cccs2)cc1` (stereo unspecified) showed a survival of 123%.
Molecule `CN(C)c1ccc(NC(=O)Cn2nnc3sc4c(c3c2=O)CCC(C(C)(C)C)C4)cc1` (stereo unspecified) has a survival of 79%.
Molecule `O=C(N/N=C/c1ccc(-c2ccc(Cl)c(C(=O)O)c2)o1)c1ccncc1` has a survival of 68%.
`COc1ccc(CNC(=O)Cn2c(=O)c3cccn3c3ccccc32)cc1` was tested, and the survival was 47%.
In the case of `CC1CCCCN1C(=O)CSc1nc(-c2ccccc2)no1` (stereo unspecified), the survival is reported as 83%.
For `CCOC(=O)c1c(C)sc(-c2c(-c3cc(C)ccc3C)[nH]c3c2c(=O)[nH]c(=O)n3C)c1O`, the survival was 40% (active).
`CC1(c2ccc(Cl)cc2)NC(=O)CS1` (stereo unspecified) showed a survival of 96%.
In the case of `CCS(=O)(=O)N1CCCC(c2nc3c(nnn3Cc3ccc(C)cc3)c(=O)[nH]2)C1` (stereo unspecified), the survival is reported as 88%.
For `Clc1ccc(CCNc2nc3ccccc3c3nc(-c4ccccc4)nn23)cc1`, the survival was 29% (active).
In the case of `Cc1cc(Nc2ccc(C(C)C)cc2)nc(-n2nc(C)cc2C)n1`, the survival is reported as 90%.
`O=C(NCc1ccccc1Cl)c1c2c(nc3ccccc13)C(=O)N(C1CCCCC1)C2` gave a survival of 92%.
In the case of `O=C(c1ccc2c(Cl)c3c(nc2c1)CCCC3)N1CCN(c2ccccc2)CC1`, the survival is reported as 20% (active).
Work on `COc1cc2nc(NCCc3ccccc3)n3nc(-c4cccnc4)nc3c2cc1OC` yielded a survival of 118%.
With `Cc1ccc2nc(CSc3nnc(NC(=O)COc4ccccc4F)s3)cc(=O)n2c1` the survival was 70%.
With `CCCCOc1ccc(C(=O)Nc2ccc3c(c2)CCCN3C(=O)c2cccs2)cc1` the survival was 83%.
In the case of `COC(=O)c1ccccc1N(C)S(=O)(=O)c1cc2c3c(c1)CC(=O)N3CCC2`, the survival is reported as 78%.
With `CCOc1ccccc1NC(=O)c1cc2c(Cl)nc3ccccc3c2s1` the survival was 41% (active).
`O=C(CSc1nc2c([nH]c3ccccc32)c(=O)n1-c1ccccc1)N1CCCC1` gave a survival of 84%.
Work on `CCSC1=C(C#N)C2(CCCCC2)C(C#N)=C(N)N1` yielded a survival of 68%.
`COc1ccccc1C1C=C(c2ccc(Cl)cc2)Nc2nc(-c3ccc(Cl)cc3)nn21` (stereo unspecified) was tested, and the survival was 59%.
